Active and inactive are the calls of the source.
Columns and labels:
[1] = molecular target: Albumin (Bos taurus) (UniProt P02769); assay: bovine serum albumin binders on microarray, profiling panel, artefact control for SMM control protein annotation, biochemical, small-molecule microarray, Alexa647 label, 635/667 nm fluorescence (AID 1118); settings: BSA-A647 binding, fluorescence 635 nm, higher = more signal;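 note: score merges 667 nm emission intensity and signal-to-noise per printed compound spot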
[2] = small-molecule microarray binders of probe aXIP, primary screen, biochemical, NeuroSMM set, 635/667 nm fluorescence (AID 1119); settings: higher = more signal, called active from +8 up or from −8 down;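 note: probe is the protein aXip251-270 applied at 1 µg/mL to compound-printed slides; binding of probe to printed compounds measured as 667 nm fluorescence plus signal to noise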
[3] = small-molecule binders of probe aNOTCH3, primary screen, biochemical, small-molecule microarray, 635/667 nm fluorescence (AID 1120); settings: higher = more signal;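 note: probe is a biotin-tagged antibody raised against NOTCH3 rather than NOTCH3 protein; score merges spot fluorescence near 667 nm with spot signal to noise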
[4] = small-molecule binders of probe aNOTCH2, primary screen, biochemical, small-molecule microarray, 635/667 nm fluorescence (AID 1121); settings: higher = more signal;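 note: score merges feature fluorescence read at 667 nm with its signal to noise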
[5] = molecular target: Carbonic anhydrase 2 (Homo sapiens) (UniProt P00918); assay: CAII small-molecule binders, profiling panel, biochemical, small-molecule microarray, Alexa647-labelled CAII (AID 1122); settings: CAII-A647 binding fluorescence, higher = more signal
[6] = COS7 lysate on small-molecule microarray, probe aHis, 635 nm (AID 1123); settings: COS7 cell lysate, fluorescence, higher = more signal;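 note: z-score combines 667nm fluorescence intensity with signal-to-noise per printed compound spot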
[7] = compound binding in COS7 lysate, probe aLAP1, primary screen, cell lysate, small-molecule microarray (AID 1124); settings: probe aLAP1, fluorescence, higher = more signal;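 note: lysate comes from COS7 cells expressing LAP1 and is applied at 0.3 µg/mL; score merges spot fluorescence near 667 nm with signal-to-noise over triplicate slides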
[8] = system: Sam68 (KHDRBS1); assay: Sam68 small-molecule binders, primary screen, biochemical, small-molecule microarray, 635 nm fluorescence (AID 1125); settings: small-molecule microarray binding, higher = more signal;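 note: score merges 667 nm channel intensity with signal to noise over triplicate slides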
[9] = system: Chordin-like protein 2 (CHRDL2); assay: CHRDL2 small-molecule binders, primary screen, biochemical, small-molecule microarray, 635 nm fluorescence (AID 1126); settings: small-molecule microarray binding, fluorescence 635 nm; higher = more signal;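 note: printed compound slides probed with Chrdl2 protein at 4 µg/mL for 1 h at 4 C; score merges 667 nm emission intensity with signal to noise over three replicate slides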
[10] = molecular target: Concanavalin-A (Canavalia ensiformis) (UniProt P02866); assay: ConA small-molecule binders, primary screen, artefact control for SMM control protein annotation, biochemical, small-molecule microarray, Alexa647 label, 635 nm (AID 1127); settings: ConA-A647 binding fluorescence, higher = more signal;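 note: z combines 667 nm emission intensity with signal-to-noise across three replicate slides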
[11] = anti-His antibody binders, primary screen, artefact control for SMM control protein annotation, biochemical, small-molecule microarray, 635 nm fluorescence (AID 1128); settings: anti-His Alexa647 antibody binding, higher = more signal;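 note: score merges feature fluorescence with signal-to-noise for each printed compound spot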
[12] = system: Human papillomavirus type 1a E7 protein (residues 1-88); assay: HPV1a E7 small-molecule binders, primary screen, biochemical, small-molecule microarray, residues 1-88, 635 nm (AID 1129); settings: small-molecule microarray binding, fluorescence 635 nm; higher = more signal
[13] = molecular target: Focal adhesion kinase 1 (Homo sapiens) (UniProt Q05397); assay: small-molecule microarray binders of FAK, primary screen, biochemical, 635/667 nm fluorescence, BSA, DTT (AID 1130); settings: PTK2 binding, 635 nm fluorescence, higher = more signal;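 note: composite of spot emission at 667 nm and signal to noise over triplicate slides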
[14] = system: Fibrinogen (Alexa647-labelled); assay: fibrinogen binders on compound microarrays, profiling panel, artefact control for SMM control-protein annotation, biochemical, small-molecule microarray, 635/667 nm fluorescence (AID 1131); settings: fibrinogen-A647 binding fluorescence, higher = more signal;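 note: z-score merges 667 nm fluorescence with per-spot signal-to-noise over triplicate slides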
[15] = molecular target: Follistatin (Homo sapiens) (UniProt P19883); assay: follistatin binders on small-molecule microarrays, primary screen, biochemical, small-molecule microarray, 635/667 nm fluorescence (AID 1132); settings: FST binding, 635 nm fluorescence, higher = more signal
[16] = molecular target: Fibroblast growth factor 2 (Homo sapiens) (UniProt P09038); assay: FGF2 binders on small-molecule microarrays, primary screen, biochemical, small-molecule microarray, 635/667 nm fluorescence (AID 1133); settings: small-molecule microarray binding, FGF2, fluorescence 635/667; higher = more signal
[17] = mitochondrial membrane potential change in A549 cells, profiling panel, cell-based, JC-1 fluorescence, basal, 24 h, 100 nL (AID 1138); settings: higher = more signal;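 note: A549 lung adenocarcinoma cells under basal conditions with no added stimulus; test concentration not given here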
[18] = system: Lefty1; assay: Lefty1 binders on small-molecule microarrays, primary screen, biochemical, small-molecule microarray, 635/667 nm fluorescence (AID 1139); settings: small-molecule microarray binding, fluorescence 635/667; higher = more signal
[19] = system: wheat germ agglutinin (Triticum aestivum), Alexa647-labelled; assay: wheat germ agglutinin binders on compound microarrays, profiling panel, artefact control for SMM control-protein annotation, biochemical, small-molecule microarray, 635/667 nm fluorescence (AID 1140); settings: WGA-A647 binding, 635 nm fluorescence, higher = more signal;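 note: score merges 667 nm feature emission with signal to noise over triplicate slides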
[20] = molecular target: Luciferin 4-monooxygenase (Photinus pyralis) (UniProt P08659); assay: firefly luciferase enzyme inhibitors, primary screen, biochemical, luminescence, purified enzyme, 2006 set (AID 1141); settings: SteadyGlo luminescence, 30 min, higher = more signal, called active from +8 up or from −8 down;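 note: cell-free assay with purified firefly luciferase at 100 ng per well in PBS; test concentration not given here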
Sequence of Luciferin 4-monooxygenase (Photinus pyralis) (P08659 whole entry, looked up): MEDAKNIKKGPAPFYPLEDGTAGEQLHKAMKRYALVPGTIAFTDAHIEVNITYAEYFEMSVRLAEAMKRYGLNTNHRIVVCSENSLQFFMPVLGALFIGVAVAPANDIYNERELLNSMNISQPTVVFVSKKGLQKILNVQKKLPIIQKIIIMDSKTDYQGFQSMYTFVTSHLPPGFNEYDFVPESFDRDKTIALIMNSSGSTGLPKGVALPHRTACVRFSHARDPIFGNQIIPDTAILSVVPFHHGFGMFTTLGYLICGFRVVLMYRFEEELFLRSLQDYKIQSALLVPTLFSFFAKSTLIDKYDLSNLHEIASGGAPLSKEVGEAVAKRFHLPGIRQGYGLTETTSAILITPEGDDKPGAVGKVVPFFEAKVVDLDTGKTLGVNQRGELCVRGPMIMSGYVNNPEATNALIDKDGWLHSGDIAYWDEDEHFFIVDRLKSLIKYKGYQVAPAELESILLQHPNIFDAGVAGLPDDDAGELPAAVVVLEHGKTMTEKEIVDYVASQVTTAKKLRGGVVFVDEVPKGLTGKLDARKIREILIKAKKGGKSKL

Sequence of Follistatin (Homo sapiens) (P19883 whole entry, looked up): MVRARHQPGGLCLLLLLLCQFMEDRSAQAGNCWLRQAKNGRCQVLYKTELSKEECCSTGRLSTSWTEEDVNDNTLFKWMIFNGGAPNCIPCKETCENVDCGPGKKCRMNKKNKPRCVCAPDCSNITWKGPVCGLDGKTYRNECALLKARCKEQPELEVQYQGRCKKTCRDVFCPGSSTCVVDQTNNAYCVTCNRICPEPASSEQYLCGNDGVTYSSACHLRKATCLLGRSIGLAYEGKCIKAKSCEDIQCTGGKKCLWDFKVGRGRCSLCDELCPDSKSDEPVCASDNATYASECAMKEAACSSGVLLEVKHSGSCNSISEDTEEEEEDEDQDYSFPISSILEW
Sequence of Fibroblast growth factor 2 (Homo sapiens) (P09038 whole entry, looked up): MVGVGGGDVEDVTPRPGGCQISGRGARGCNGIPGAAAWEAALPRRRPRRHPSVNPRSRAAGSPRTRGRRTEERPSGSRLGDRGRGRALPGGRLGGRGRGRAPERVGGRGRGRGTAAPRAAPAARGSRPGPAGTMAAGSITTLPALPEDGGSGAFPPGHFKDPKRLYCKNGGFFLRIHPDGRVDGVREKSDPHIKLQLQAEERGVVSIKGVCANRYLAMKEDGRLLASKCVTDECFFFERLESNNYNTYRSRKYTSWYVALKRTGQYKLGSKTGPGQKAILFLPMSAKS
Sequence of Albumin (Bos taurus) (P02769 whole entry, looked up): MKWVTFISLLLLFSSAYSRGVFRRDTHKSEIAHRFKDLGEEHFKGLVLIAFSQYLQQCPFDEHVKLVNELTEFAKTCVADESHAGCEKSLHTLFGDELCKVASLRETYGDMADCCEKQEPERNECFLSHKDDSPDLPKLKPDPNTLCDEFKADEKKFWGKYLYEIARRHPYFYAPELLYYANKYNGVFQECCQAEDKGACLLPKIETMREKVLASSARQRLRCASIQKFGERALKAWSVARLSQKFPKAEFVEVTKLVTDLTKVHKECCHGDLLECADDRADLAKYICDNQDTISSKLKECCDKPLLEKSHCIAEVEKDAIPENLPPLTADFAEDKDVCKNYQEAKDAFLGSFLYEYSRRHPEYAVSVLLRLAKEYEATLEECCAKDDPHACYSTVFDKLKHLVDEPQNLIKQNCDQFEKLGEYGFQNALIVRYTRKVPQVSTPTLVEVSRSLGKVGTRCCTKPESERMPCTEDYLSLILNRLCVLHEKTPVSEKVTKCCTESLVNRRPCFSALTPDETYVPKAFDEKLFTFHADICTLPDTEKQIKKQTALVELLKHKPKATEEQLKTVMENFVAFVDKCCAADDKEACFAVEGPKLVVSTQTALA
Sequence of Focal adhesion kinase 1 (Homo sapiens) (Q05397 whole entry, looked up): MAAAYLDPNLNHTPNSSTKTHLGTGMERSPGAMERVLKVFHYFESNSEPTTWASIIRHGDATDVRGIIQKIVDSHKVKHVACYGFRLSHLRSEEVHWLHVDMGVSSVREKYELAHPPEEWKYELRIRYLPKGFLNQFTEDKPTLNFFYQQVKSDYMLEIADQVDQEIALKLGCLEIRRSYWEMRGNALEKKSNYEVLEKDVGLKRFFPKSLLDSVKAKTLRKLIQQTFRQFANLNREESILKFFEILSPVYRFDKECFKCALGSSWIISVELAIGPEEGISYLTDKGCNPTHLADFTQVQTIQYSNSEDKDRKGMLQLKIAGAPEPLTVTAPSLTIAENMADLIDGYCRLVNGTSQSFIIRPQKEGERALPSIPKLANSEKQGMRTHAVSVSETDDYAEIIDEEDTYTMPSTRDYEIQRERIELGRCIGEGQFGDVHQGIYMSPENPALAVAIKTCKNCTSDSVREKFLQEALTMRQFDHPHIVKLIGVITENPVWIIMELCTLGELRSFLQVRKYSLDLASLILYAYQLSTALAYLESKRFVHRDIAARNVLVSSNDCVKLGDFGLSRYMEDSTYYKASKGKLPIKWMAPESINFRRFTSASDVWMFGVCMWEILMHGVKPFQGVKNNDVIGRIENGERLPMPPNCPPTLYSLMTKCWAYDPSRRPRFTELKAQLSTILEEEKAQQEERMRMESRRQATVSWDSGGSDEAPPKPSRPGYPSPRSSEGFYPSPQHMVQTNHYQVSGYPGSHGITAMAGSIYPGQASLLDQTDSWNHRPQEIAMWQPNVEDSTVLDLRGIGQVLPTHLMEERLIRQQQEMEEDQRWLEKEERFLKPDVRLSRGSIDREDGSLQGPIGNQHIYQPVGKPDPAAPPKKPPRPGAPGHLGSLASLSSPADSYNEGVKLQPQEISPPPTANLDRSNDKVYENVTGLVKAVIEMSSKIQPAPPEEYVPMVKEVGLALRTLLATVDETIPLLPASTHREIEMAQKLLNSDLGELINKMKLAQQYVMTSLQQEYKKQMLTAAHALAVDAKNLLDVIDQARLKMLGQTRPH
Sequence of Concanavalin-A (Canavalia ensiformis) (P02866 whole entry, looked up): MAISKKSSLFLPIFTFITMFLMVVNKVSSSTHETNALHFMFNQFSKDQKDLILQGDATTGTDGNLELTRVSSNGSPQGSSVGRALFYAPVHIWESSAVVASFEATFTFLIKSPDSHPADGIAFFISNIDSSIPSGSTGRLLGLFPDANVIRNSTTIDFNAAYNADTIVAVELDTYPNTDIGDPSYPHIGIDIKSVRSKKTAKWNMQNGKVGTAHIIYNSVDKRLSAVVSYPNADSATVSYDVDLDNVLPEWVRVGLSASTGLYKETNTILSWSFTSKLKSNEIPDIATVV

| Compound | composite z-score [1] | composite Z-score [2] | composite z-score [3] | composite z-score [4] | composite z-score [5] | composite z-score [6] | composite z-score [7] | composite z-score [8] | composite z-score [9] | composite z-score [10] | composite z-score [11] | composite z-score [12] | composite z-score [13] | composite z-score [14] | composite z-score [15] | composite z-score [16] | z-score [17] | composite z-score [18] | composite z-score [19] | z-score [20] |
| --- | --- | --- | --- | --- | --- | --- | --- | --- | --- | --- | --- | --- | --- | --- | --- | --- | --- | --- | --- | --- |
| O=C1[C@H]2[C@H]3[C@H](O)[C@H](O)CC(=NOC[C@@H](O)COCc4ccco4)[C@@H]3CC[C@H]2C(=O)N1Cc1ccc2c(c1)OCO2 | 0.29 | 0.564 (inactive) | -0.127 | -0.148 | -0.307 | -0.0845 | 0.123 | 0.275 | 1.54 | -0.19 | -0.133 | -0.499 | -0.347 | -0.952 | 1.35 | 1.56 | 0.96 | 0.793 | -0.63 | -0.0365 (inactive) |
| CCN1C(=O)[C@H]2[C@H]3[C@H](O)[C@H](O)CC(=NOCC[C@@H]4C=C[C@H](OC(C)=O)[C@@H](COC(C)=O)O4)[C@@H]3CC[C@H]2C1=O | 0.541 | 0.501 (inactive) | -0.149 | -0.12 | 0.385 | 0.305 | 0.256 | 0.214 | 0.63 | 0.544 | 0.535 | 0.311 | 0.39 | 0.936 | 0.472 | 0.419 | -0.812 | 0.298 | 0.97 | 0.838 (inactive) |
| COC(=O)CC=C[C@@H](C)[C@@H](C=NOC(C)CN1CCCc2nc(C)c(C)cc21)NS(=O)(=O)c1ccc(C)cc1 (stereo not given in full) | -0.515 | 0.964 (inactive) | 0.033 | 0.0098 | -0.19 | 0.726 | 0.416 | 1.14 | 0.641 | 0.0308 | 2.64 | 0.549 | 0.299 | 0.451 | 0.789 | 0.533 | 0.835 | 0.765 | 0.11 | 0.679 (inactive) |
| COc1ccc(O[C@H]2C=C[C@@H](c3ccccc3)O[C@@H]2COC(=O)NCc2cccc3ccccc23)cc1 | -0.194 | -0.341 (inactive) | -0.191 | -0.159 | -0.219 | -0.146 | -0.0544 | -0.0446 | 0.281 | 0.335 | -0.816 | -0.406 | -0.235 | -0.138 | -0.0584 | 0.353 | 1.07 | 0.0182 | -0.317 | 0.441 (inactive) |
| CC(CCC(=O)OC[C@H]1O[C@H](C#Cc2ccccc2)C=C[C@@H]1Oc1ccc(C)cc1)=NO[C@@H](C)c1cc(-c2c(C)cc(C)cc2C)no1 | 0.363 | -0.61 (inactive) | -0.272 | -0.14 | -0.0955 | 0.0007 | 0.173 | -0.42 | -0.872 | -0.214 | 0.888 | -1.49 | -0.0556 | 0.709 | -0.921 | -0.977 | -0.00541 | -0.589 | 0.848 | 0.0957 (inactive) |
| C#CCCCON=C1C[C@@H](O)[C@@H](O)[C@@H]2[C@@H]3C(=O)N(C[C@@H]4CCCO4)C(=O)[C@@H]3CC[C@@H]12 | 0.211 | -0.294 (inactive) | -0.047 | -0.0614 | 0.406 | 0.31 | 0.221 | 0.254 | 0.264 | 0.842 | 0.265 | 0.439 | -0.14 | 0.527 | 0.378 | 0.222 | 0.441 | 0.554 | 0.553 | -0.106 (inactive) |
| O=C(NN=C1C[C@@H](O)[C@@H](O)[C@@H]2[C@@H]3C(=O)N(Cc4ccccc4)C(=O)[C@@H]3CC[C@H]12)OCc1ccccc1 | 0.055 | 0.0005 (inactive) | -0.118 | -0.17 | -0.253 | -0.771 | 0.0639 | -0.0039 | 0.36 | -0.085 | -0.136 | -0.0677 | 0.0773 | -0.265 | 0.387 | 0.388 | 0.101 | 0.617 | 0.0185 | 0.534 (inactive) |
| O=C1C=C[C@@H](O)[C@@H]2[C@@H]3C(=O)N(Cc4ccccc4)C(=O)[C@@H]3CC[C@@H]12 | 0.22 | -0.5 (inactive) | 0.21 | -0.132 | -0.0331 | 0.556 | -0.139 | 0.0888 | 0.482 | 0.619 | 0.0502 | 0.673 | 0.168 | 0.394 | 0.415 | 0.484 | 0.831 | 0.314 | 0.228 | -0.505 (inactive) |
| C[C@H]1CC[C@H]2C(=O)O[C@H](CO)CN2[C@@H]1c1ccc(Br)cc1 | 0.167 | 0.436 (inactive) | 0.0081 | -0.124 | -0.11 | -0.0346 | 0.0438 | 0.424 | 0.229 | -0.453 | -0.15 | 0.015 | 0.638 | 0.0011 | 0.0723 | 0.103 | 0.69 | 0.353 | -0.004 | -0.19 (inactive) |
| CC(CCC(=O)OC[C@H]1O[C@H](C#Cc2ccccc2)C=C[C@@H]1Oc1ccc(C)cc1)=NOC[C@@H](C)[C@H](OCc1ccccc1)C(C)C | -0.607 | 0.35 (inactive) | -0.325 | -0.226 | -0.0949 | 1.47 | -0.427 | -1.2 | -0.606 | -1.14 | 0.0009 | -0.849 | -0.502 | -1.36 | -0.554 | -0.625 | -0.197 | -0.295 | -0.726 | 1.03 (inactive) |
| CCOC(=O)[C@H](CC(C)C)NC(=O)CCC1CC(OC(=O)NCc2ccc3c(c2)OCO3)CC2(CCCC(COC(=O)NCc3ccccc3)O2)O1 (stereo not given in full) | 0.646 | 1.09 (inactive) | -0.226 | -0.146 | 0.198 | 1.25 | -0.118 | 1.19 | 0.161 | 1.01 | 0.333 | 0.946 | 0.0786 | 0.926 | 0.659 | 0.495 | -0.0369 | 1.03 | 0.786 | 0.976 (inactive) |

From PubChem BioAssay
